Measured values: ChEMBL document CHEMBL3988442, “University of Dundee, Small-Polar-MMV Screening Library” (2021)
For some assays here: Potency and affinity values are given separately.

What was measured:
Parameters in all cases: scale not given: direction of the effect not stated beside the values
[1] = biological target: Protein translocase subunit SecA (Escherichia coli (strain K12)) (UniProt P10408); experiment: Assay to Identify E. coli SecA ATPase Inhibitors; type: functional; details: 30 µM
Protein translocase subunit SecA (Escherichia coli (strain K12)), sequence (P10408 whole entry): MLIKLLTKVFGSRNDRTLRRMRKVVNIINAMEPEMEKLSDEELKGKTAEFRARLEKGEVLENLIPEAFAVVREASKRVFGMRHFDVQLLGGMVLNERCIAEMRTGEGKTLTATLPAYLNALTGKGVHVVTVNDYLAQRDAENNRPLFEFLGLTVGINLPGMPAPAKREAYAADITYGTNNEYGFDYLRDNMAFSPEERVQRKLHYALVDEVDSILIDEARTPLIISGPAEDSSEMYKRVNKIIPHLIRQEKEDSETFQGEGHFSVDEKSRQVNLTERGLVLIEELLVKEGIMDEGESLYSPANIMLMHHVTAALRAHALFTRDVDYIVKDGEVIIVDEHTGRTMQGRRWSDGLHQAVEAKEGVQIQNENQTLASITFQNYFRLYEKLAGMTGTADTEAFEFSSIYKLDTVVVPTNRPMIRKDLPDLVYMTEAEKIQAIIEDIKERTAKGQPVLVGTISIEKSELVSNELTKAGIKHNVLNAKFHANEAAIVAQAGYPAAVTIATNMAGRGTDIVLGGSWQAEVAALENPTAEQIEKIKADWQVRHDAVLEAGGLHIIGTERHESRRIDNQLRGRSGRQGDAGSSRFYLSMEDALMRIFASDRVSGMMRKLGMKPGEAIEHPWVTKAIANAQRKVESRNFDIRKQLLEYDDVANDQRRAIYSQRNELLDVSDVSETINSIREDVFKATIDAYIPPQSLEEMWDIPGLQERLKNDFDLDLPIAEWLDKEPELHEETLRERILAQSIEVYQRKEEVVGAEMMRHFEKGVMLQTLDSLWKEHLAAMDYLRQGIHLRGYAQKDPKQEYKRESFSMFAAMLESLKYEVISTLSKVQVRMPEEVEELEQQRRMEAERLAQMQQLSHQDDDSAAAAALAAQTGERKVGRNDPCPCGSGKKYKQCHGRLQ

[2] = biological target: T1, Ubiquitin-activating enzyme e1, putative (Leishmania donovani (strain BPK282A1)) (UniProt E9BSI1); experiment: Leishmania donovani Ubiquitin Activating Enzyme (LdE1); type: functional; details: 30 µM
T1 sequence (whole entry): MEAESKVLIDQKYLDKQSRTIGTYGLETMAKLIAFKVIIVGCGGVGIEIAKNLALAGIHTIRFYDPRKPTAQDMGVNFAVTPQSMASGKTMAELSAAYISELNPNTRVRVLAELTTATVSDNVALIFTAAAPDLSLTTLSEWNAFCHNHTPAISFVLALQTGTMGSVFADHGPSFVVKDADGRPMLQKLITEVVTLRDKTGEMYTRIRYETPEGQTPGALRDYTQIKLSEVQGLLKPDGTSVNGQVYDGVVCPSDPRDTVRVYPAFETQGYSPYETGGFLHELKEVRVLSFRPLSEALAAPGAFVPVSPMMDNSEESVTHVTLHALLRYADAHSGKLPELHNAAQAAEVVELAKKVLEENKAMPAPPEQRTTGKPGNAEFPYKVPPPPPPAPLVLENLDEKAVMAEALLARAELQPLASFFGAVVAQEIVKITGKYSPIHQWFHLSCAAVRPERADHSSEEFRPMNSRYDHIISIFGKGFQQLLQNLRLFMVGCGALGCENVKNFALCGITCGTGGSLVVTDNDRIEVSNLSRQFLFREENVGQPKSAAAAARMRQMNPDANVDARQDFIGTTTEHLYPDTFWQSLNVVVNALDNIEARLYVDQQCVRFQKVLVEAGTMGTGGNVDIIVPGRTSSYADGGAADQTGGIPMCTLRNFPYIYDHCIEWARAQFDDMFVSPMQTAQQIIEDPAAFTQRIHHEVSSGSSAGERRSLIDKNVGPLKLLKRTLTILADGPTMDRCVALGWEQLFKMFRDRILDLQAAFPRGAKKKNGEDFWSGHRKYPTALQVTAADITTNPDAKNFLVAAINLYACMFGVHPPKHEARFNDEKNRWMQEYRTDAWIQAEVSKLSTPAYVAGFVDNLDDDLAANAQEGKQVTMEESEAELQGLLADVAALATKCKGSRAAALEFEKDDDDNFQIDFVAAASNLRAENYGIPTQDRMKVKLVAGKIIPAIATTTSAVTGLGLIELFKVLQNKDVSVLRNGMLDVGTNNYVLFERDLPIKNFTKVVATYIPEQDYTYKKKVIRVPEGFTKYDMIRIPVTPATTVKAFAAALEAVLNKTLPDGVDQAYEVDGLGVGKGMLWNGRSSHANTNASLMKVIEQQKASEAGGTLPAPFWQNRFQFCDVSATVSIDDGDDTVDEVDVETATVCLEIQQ

[3] = biological target: Sialic acid-binding Ig-like lectin 9 (Homo sapiens) (UniProt Q9Y336); experiment: Hs-Siglec9 ALPHAscreen SOP 20170721; details: 10 µM
Sialic acid-binding Ig-like lectin 9 (Homo sapiens), sequence (Q9Y336 whole entry): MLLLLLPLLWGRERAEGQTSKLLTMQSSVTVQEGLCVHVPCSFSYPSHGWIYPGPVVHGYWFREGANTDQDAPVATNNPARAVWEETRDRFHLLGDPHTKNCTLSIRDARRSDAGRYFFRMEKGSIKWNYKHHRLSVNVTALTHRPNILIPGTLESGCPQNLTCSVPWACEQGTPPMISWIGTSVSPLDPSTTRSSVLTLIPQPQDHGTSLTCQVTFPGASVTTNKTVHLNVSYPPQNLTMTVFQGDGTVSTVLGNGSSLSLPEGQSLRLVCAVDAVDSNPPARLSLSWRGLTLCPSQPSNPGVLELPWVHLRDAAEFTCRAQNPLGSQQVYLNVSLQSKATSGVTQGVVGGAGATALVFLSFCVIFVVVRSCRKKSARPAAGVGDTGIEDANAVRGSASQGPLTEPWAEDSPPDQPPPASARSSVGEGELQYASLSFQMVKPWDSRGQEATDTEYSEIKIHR

Trypanosoma cruzi = experiment: Trypanosoma cruzi phosphomannomutase and mannose-1-phosphate guanylyltransferase assay; type: functional; details: 10 µM
[4] = biological target: T2, Arginase-2, mitochondrial (Homo sapiens) (UniProt P78540); experiment: in vitro enzyme assay to detect the production of urea directly proportional to the activity of Arginase II; type: functional; details: 33.3 µM; note: in the data most compounds retested in dose-response had high values
T2 sequence (whole entry): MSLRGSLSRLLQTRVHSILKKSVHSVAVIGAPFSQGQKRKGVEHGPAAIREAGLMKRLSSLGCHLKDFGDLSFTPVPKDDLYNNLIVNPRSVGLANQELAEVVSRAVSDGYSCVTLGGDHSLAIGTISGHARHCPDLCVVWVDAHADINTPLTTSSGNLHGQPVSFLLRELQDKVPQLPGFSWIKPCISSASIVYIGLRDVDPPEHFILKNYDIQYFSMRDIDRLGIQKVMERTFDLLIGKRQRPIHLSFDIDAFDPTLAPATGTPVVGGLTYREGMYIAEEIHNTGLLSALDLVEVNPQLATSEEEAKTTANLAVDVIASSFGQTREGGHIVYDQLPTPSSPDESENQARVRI

[5] = biological target: T3, Proteasome subunit beta (Trypanosoma cruzi) (UniProt O96673); experiment: Trypanosoma cruzi proteasome chymotrypsin-like activity (TcProtChymo) assay.; note: in the data most compounds retested in dose-response had high values; type: functional; details: 9.37 µM
T3 sequence (whole entry): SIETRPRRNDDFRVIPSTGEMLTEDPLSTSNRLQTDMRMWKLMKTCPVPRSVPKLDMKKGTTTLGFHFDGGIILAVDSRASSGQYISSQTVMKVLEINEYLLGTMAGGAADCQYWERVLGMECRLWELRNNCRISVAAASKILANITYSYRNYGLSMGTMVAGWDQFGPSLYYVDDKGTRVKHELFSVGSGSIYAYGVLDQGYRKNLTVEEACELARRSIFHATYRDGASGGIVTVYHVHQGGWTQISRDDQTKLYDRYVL

Homo sapiens = species: Homo sapiens; experiment: To identify inhibition of the IFN signalling (Jak-Stat) pathway via expression of an eGFP reporter gene under the control of an IFN-stimulated response element (ISRE) containing MxA promoter.; type: functional; details: 30 µM
[6] = biological target: T4, Tyrosyl-tRNA synthetase, putative (Trypanosoma cruzi (strain CL Brener)) (UniProt Q4DSP6); experiment: Trypanosoma cruzi tyrosyl tRNA synthetase (TcYRS) _High Tyrosine SOP; type: functional; details: 30 µM; note: in the data most compounds retested in dose-response had high values
T4 sequence (whole entry): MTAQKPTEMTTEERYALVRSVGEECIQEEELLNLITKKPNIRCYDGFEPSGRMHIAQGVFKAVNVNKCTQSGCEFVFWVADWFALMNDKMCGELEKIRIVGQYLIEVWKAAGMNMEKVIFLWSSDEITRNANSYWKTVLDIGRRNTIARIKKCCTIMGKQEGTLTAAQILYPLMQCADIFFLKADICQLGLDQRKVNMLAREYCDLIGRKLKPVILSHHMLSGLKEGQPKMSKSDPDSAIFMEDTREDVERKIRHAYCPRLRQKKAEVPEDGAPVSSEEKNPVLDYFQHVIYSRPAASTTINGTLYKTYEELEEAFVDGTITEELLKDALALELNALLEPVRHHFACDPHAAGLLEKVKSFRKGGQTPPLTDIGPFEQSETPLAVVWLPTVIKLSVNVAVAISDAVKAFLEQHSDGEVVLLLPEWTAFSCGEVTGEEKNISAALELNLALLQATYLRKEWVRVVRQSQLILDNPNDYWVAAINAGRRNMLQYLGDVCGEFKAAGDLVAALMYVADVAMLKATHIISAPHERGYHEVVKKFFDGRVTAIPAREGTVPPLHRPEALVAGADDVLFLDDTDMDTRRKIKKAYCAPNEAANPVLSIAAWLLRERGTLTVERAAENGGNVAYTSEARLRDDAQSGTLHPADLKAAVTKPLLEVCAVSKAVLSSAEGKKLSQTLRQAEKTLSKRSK

[7] = biological target: T4, Tyrosyl-tRNA synthetase, putative (Trypanosoma cruzi (strain CL Brener)); experiment: Trypanosoma cruzi tyrosyl tRNA synthetase (TcYRS) SOP; type: functional; details: 30 µM
[8] = biological target: Chromo domain-containing protein 1 (Saccharomyces cerevisiae (strain ATCC 204508 / S288c) (Baker's yeast)) (UniProt P32657); experiment: ScCHD-1 Enzyme Inhibition Assay; type: functional; details: 30 µM; note: in the data most compounds retested in dose-response had high values
Chromo domain-containing protein 1 (Saccharomyces cerevisiae (strain ATCC 204508 / S288c) (Baker's yeast)), sequence (P32657 whole entry, the tested form may be a part): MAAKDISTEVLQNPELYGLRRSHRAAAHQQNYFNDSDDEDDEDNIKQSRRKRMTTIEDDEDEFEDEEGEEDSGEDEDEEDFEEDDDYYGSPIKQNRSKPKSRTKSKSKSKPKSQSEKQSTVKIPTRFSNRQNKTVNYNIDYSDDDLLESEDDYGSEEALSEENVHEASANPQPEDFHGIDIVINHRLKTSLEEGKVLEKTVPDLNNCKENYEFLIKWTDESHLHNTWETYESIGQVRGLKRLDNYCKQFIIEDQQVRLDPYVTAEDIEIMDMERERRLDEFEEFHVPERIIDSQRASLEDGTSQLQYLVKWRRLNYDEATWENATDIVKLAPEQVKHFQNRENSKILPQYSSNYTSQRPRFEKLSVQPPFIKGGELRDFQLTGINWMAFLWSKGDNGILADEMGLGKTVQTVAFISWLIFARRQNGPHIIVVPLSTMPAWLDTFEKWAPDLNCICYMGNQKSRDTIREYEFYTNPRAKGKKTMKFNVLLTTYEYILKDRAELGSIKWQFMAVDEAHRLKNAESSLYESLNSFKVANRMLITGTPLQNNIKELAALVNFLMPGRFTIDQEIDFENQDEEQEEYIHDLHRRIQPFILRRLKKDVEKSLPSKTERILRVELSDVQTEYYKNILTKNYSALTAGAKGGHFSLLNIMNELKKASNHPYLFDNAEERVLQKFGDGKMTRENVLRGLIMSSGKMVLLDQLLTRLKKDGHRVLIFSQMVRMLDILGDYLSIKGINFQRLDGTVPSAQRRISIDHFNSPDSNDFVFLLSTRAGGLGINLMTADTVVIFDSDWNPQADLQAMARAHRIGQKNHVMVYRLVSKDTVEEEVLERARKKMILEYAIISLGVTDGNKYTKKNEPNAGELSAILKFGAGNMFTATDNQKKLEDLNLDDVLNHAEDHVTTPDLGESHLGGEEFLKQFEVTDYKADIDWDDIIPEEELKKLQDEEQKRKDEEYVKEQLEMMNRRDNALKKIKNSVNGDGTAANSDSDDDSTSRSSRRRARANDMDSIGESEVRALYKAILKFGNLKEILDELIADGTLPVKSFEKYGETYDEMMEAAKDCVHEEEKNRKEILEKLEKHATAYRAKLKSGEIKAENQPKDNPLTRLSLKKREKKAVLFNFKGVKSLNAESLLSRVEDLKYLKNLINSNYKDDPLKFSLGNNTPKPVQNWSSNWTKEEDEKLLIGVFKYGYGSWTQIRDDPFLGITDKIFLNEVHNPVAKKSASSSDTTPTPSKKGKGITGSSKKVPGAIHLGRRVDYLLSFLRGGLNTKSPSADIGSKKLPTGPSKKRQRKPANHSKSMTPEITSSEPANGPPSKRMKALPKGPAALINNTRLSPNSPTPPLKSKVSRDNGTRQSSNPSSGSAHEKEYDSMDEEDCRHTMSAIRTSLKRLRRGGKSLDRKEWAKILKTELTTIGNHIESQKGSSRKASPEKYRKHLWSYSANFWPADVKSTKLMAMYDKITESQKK

Row | SMILES | Percent Effect [1] [%] | Percent Effect [2] [%] | Percent Effect [3] [%] | Percent Effect (Trypanosoma cruzi) [%] | Percent Effect [4] [%] | Percent Effect [5] [%] | Percent Effect (Homo sapiens) [%] | Percent Effect [6] [%] | Percent Effect [7] [%] | Percent Effect [8] [%]
1 | O=C(c1ccc(OCC2CC2)nc1)N1CCCC(n2cncn2)C1 (stereo not given) | -1.42 | 10.3 | -4.65 | -3.1 | 7.79 | 9.13 | 19.1 | 5.26 | 13.2 | -4.21
2 | O=C(NCCc1coc(-c2ccc(F)cc2)n1)NC1CCC(O)CC1 (stereo not given) | -5.41 | 21.3 | 5.86 | 5.82 | -0.887 | 15.7 | 6.59 | 5.79 | 15.4 | -15.6
3 | Cc1noc(C2CCN(C(=O)c3ccc(NC4CC4)nc3)CC2)n1 | -3.73 | 20.5 | -12.9 | 4.6 | 1.64 | 11.3 | 11.4 | 2.39 | 20.5 | -6.59
4 | COc1ccc(OC)c(Sc2ncccc2C(=O)N(C)CCC#N)c1 | -2.48 | 16.9 | -3.09 | 0.75 | 0 | 15.5 | 32.7 | 4.83 | 10 | -12.2
5 | O=c1cc(Cn2cncn2)nc2n1CCCN(CC1CC1)C2 | -4.98 | 11.7 | -1.33 | 1.27 | -1.22 | 9.09 | -6.93 | 3.68 | 5.13 | -4.01
6 | O=C(NCC1CCOC1)Nc1ccc(OCC(F)(F)F)nc1 (stereo not given) | 0.633 | 7.69 | 2.59 | -1.97 | 8.2 | 7.76 | 17.4 | 2.39 | 8.43 | -2.87
7 | Cc1csc2ncc(-c3ccnc(N4CCCC[C@@H]4CO)n3)c(=O)n12 | -2.72 | -16 | -2.59 | -2.41 | 0 | 7.72 | 19.8 | -3.68 | -12.8 | -17.9
8 | Cc1cccc(-c2noc(CN3CCCC3Cn3cccn3)n2)c1 (stereo not given) | -4.47 | -13.3 | 4.15 | 2.81 | -0.887 | 9.07 | 35.3 | 1.58 | 2.56 | -6.03
9 | Cn1cc(CN2CCCC3(CCCN3S(C)(=O)=O)C2)cn1 (stereo not given) | -3.74 | 9.09 | -4.49 | -4.77 | 2.02 | 12.3 | -3.8 | 5.79 | 10.3 | 1.97
10 | O=C(NCC1CCSCC1)N(CCCO)C1CCc2ccccc21 (stereo not given) | -1.28 | 8 | -4.32 | -4.02 | -3.1 | 9.92 | 11 | -0.526 | 0 | -14.3
11 | O=C1CC(c2ccco2)c2sc(C(=O)O)c(-c3ccccc3)c2N1 (stereo not given) | -3.7 | 18.9 | 68.7 | 2.23 | -3.85 | 27.7 | -0.84 | 7.98 | 17.1 | 44.8
12 | CCn1ccnc1CN(C)CC1CCCN1c1cccnn1 (stereo not given) | -2.58 | 2.67 | -5.89 | 0 | 0.887 | 20.8 | 6.16 | 5.79 | 12.8 | -11.5
13 | CC(C)n1ccnc1CN1CCCN(C(=O)c2cc(Cl)c[nH]2)CC1 | -0.854 | 10.3 | -9.31 | -3.1 | 11.5 | 16.1 | 10.8 | 6.22 | 18.1 | -3.25
14 | Cc1nn(-c2ccccc2)c(C)c1CNC1CCc2ncnn2C1 (stereo not given) | -0.655 | 10.3 | 7.05 | 4.79 | 8.2 | 7.93 | -12.2 | 7.18 | 22.9 | -3.12
15 | O=C(c1cc(C2CC2)[nH]n1)N1CCCC(n2cncn2)C1 (stereo not given) | -2.3 | 7.69 | -12.5 | 4.6 | 1.23 | 8.11 | -13.2 | 2.39 | 10.8 | -2.79
16 | CCc1ccc(CN2CCC3(CC2)NC(=O)CC3c2ccncc2)o1 (stereo not given) | -9.93 | 6.49 | -0.747 | -3.21 | -5.26 | 9.27 | -2.1 | 0.526 | 7.69 | -2.68
17 | CCc1nccn1C1CCCN(C(=O)Cc2ccc(OC)c(F)c2)C1 (stereo not given) | -7.36 | 16 | 14.5 | -1.21 | 1.77 | 7.38 | 13 | 6.84 | 10.3 | -9.19
18 | COCc1nc(C(=O)N2CCCC(n3cccn3)C2)cs1 (stereo not given) | -1.77 | 13 | 6.57 | -4.29 | 2.25 | 8.6 | -4.23 | 2.94 | 16.5 | -6.38
19 | CC(C)NC(=O)C1CN(C(=O)N2CCCC2)CC12CCOCC2 (stereo not given) | -1.18 | -3.9 | -4.49 | -1.27 | -4.45 | -6.62 | 5.24 | 2.63 | 2.56 | 2.05
20 | CN1CCCn2c(nc(CNC(=O)c3ccsc3)cc2=O)C1 | -0.659 | 1.3 | -2.49 | -8.28 | 6.07 | 5.56 | -5.79 | 1.58 | 5.13 | -0.931
21 | COc1cc(C)nc(N2CCN(C(=O)CN(C)C3CC3)CC2)n1 | -5.5 | 7.69 | -4.33 | -3.1 | -1.23 | 2.99 | 28.9 | -1.44 | 8.43 | 0.147
22 | CCc1nc(C2CCCN2C(=O)c2nc(C)n3ccccc23)no1 (stereo not given) | -0.63 | 2.67 | -0.749 | -5.02 | 4.43 | 3.65 | 15 | 4.74 | 5.13 | -15.8
23 | Cc1ncc(-c2ccnc(N3CCCCC3)n2)c(=O)[nH]1 | -0.483 | 8 | 1.07 | -8.84 | -0.887 | 9.07 | 21.2 | 0.526 | 5.13 | -11.6
